# Reference: PMC7862700, “An all-to-all approach to the identification of sequence-specific readers for epigenetic DNA modifications on cytosine”
# How the values were obtained:
# Experiment in all cases: DAPPL (digital affinity profiling via proximity ligation, sequencing); 10 mM Tris-HCl pH 7.5, 50 mM NaCl, 1 mM DTT, 4% glycerol, room temperature, 30 min; GST-TFs on glutathione beads, 16-mer random dsDNA library, 0.1% formaldehyde crosslink after washing; high values mean tight binding
# [1] = target: T1, FLI1 (Homo sapiens, UniProt Q01543 1-452); conditions: protein: recombinant; tags: N-terminal GST; dsDNA, one strand shown
# T1 sequence: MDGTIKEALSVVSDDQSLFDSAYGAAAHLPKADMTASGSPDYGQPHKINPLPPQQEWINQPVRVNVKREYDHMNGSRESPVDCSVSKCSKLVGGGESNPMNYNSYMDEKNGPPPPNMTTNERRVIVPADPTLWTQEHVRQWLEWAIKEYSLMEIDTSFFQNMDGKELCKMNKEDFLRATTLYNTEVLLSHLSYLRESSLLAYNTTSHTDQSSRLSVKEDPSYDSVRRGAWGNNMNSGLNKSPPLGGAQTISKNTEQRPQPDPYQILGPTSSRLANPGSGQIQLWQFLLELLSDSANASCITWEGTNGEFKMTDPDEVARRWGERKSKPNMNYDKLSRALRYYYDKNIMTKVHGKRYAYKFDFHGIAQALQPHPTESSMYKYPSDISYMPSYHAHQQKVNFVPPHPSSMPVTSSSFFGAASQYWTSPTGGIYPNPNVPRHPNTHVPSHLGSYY
# How it was run: (§1)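 In yeast, human transcription factors were expressed with a GST fusion, then pulled down on glutathione beads and given DNA barcodes. Pooled with a tag-only sample, they were exposed to 200 nmole of a 16-mer random double-stranded DNA library (Tris/NaCl/DTT/glycerol buffer, room temperature, 30 min), washed, crosslinked with 0.1% formaldehyde, proximity-ligated using BsaI/T4 ligase for 1 h at 37 °C, PCR-amplified and read on an Illumina NextSeq500. Each hexamer's frequency of reads for a factor, divided by the matching frequency for the tag-only sample, gives the binding signal.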
# [2] = target: T2, ELK1 (Homo sapiens, UniProt P19419 1-428); conditions: protein: recombinant; tags: N-terminal GST; dsDNA, one strand shown
# T2 sequence: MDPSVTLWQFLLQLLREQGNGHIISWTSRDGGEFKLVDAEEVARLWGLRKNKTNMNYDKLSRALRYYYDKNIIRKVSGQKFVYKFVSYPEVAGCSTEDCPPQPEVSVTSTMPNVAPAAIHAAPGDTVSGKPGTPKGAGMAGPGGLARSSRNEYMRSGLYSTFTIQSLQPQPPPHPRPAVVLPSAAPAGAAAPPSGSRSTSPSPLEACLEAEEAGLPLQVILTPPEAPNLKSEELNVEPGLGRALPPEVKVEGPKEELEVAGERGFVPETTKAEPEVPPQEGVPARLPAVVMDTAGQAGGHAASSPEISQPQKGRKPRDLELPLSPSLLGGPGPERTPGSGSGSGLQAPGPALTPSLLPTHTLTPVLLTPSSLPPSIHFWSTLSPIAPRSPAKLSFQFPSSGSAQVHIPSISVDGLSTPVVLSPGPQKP
# How it was run: as §1
# [3] = target: T3, GABPA (Homo sapiens, UniProt Q06546 1-454); conditions: protein: recombinant; tags: N-terminal GST; dsDNA, one strand shown
# T3 sequence: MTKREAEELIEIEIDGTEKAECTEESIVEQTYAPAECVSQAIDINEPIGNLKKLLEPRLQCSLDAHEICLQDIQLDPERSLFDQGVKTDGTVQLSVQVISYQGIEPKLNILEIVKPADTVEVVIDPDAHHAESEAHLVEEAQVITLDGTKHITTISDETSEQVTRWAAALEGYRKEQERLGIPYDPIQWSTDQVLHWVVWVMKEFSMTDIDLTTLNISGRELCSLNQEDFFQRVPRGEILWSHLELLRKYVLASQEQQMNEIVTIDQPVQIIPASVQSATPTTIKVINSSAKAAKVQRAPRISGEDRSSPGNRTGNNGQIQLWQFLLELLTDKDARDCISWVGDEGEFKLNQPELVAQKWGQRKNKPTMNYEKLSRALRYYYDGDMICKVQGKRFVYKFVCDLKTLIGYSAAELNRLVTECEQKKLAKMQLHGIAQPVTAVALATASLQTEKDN
# How it was run: as §1
# [4] = target: T4, ERG (Homo sapiens, UniProt P11308 1-479); conditions: protein: recombinant; tags: N-terminal GST; dsDNA, one strand shown
# T4 sequence: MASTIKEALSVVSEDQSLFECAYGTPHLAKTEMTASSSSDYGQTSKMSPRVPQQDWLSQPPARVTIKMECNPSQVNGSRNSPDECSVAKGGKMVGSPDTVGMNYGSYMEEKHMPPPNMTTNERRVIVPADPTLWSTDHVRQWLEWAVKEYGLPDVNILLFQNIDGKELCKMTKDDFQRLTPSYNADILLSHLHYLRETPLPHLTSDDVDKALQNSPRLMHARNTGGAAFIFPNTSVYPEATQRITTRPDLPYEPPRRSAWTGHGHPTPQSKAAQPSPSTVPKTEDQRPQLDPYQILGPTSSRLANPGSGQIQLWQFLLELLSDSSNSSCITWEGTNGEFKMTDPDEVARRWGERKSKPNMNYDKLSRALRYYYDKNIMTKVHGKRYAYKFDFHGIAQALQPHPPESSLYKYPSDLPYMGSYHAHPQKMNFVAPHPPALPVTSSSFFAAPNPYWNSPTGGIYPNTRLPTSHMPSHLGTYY
# How it was run: as §1
# [5] = target: ELF1 (Homo sapiens, UniProt P32519 1-619); conditions: protein: recombinant; tags: N-terminal GST; dsDNA, one strand shown
# ELF1, sequence (P32519 whole entry): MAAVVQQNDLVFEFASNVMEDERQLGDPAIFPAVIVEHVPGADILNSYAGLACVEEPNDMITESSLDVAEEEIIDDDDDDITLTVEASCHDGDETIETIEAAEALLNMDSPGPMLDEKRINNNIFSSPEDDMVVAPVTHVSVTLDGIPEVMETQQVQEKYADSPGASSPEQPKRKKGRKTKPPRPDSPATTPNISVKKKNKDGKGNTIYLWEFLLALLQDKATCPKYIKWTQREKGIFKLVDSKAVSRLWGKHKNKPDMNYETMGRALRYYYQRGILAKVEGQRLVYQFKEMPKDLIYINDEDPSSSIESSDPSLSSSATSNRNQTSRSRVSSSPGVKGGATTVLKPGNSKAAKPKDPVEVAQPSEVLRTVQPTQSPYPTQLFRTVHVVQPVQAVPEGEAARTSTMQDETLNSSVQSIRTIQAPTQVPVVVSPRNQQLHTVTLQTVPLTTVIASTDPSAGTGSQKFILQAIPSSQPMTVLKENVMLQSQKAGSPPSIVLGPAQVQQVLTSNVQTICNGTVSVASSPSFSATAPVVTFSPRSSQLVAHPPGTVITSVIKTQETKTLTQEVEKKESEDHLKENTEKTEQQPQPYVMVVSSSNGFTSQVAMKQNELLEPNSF
# How it was run: as §1
# [6] = target: T5, EHF (Homo sapiens, UniProt Q9NZC4 1-300); conditions: protein: recombinant; tags: N-terminal GST; dsDNA, one strand shown
# T5 sequence: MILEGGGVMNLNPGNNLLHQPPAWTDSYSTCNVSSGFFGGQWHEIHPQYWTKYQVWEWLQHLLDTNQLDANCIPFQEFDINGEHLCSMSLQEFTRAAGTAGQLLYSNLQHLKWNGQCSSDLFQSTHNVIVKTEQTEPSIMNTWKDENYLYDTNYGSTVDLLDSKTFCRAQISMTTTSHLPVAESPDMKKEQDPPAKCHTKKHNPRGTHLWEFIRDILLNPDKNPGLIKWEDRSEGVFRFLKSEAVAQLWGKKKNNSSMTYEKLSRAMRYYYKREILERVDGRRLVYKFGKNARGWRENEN
# How it was run: as §1
# [7] = target: SPI1 (Homo sapiens, UniProt P17947 1-270); conditions: protein: recombinant; tags: N-terminal GST; dsDNA, one strand shown
# How it was run: as §1
# [8] = target: SPIB (Homo sapiens, UniProt Q01892 1-262); conditions: protein: recombinant; tags: N-terminal GST; dsDNA, one strand shown
# SPIB, sequence (Q01892 whole entry): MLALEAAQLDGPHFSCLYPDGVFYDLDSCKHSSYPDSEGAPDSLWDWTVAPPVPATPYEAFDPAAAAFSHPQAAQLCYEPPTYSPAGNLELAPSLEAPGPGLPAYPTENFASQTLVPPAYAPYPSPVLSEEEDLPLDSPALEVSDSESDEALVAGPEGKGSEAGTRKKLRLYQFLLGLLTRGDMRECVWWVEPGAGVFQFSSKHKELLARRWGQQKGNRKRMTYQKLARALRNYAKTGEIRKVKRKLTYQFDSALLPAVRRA
# How it was run: as §1
# [9] = target: T6, ELK3 (Homo sapiens, UniProt P41970 1-407); conditions: protein: recombinant; tags: N-terminal GST; dsDNA, one strand shown
# T6 sequence: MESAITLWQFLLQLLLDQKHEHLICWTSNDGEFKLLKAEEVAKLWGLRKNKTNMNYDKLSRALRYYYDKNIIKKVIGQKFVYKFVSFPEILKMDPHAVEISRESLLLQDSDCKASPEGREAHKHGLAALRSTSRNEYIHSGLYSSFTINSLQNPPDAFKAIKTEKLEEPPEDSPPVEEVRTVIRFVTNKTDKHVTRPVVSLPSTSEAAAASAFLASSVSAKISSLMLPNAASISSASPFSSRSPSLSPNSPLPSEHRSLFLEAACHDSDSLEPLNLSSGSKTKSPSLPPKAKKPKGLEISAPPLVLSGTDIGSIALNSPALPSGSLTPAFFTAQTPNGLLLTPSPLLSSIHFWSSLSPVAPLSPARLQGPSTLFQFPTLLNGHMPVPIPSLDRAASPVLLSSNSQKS
# How it was run: as §1
# [10] = target: T7, FEV (Homo sapiens, UniProt Q99581 1-238); conditions: protein: recombinant; tags: N-terminal GST; dsDNA, one strand shown
# T7 sequence: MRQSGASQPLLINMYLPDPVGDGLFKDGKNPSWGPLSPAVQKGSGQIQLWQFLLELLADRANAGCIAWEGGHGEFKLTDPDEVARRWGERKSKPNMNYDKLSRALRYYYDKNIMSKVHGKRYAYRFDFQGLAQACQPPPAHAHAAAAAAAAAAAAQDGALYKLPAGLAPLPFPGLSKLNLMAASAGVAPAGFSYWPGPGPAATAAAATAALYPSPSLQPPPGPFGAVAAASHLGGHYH
# How it was run: as §1
# [11] = target: ETV5 (Homo sapiens, UniProt P41161 1-510); conditions: protein: recombinant; tags: N-terminal GST; dsDNA, one strand shown
# ETV5, sequence (P41161 whole entry): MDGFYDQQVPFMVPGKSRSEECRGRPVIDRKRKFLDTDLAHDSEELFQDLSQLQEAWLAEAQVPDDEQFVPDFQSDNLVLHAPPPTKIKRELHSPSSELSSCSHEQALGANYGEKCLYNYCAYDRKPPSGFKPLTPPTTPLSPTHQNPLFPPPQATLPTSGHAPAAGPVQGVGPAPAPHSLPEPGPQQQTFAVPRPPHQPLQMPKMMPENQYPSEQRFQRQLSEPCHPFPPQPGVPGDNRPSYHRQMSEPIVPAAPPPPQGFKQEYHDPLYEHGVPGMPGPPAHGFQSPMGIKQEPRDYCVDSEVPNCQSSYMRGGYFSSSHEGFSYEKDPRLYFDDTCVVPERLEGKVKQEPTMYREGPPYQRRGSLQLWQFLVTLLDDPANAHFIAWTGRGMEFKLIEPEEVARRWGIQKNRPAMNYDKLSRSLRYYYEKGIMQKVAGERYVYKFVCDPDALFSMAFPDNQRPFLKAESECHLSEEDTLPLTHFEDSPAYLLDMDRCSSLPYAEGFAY
# How it was run: as §1
# [12] = target: HSF1 (Homo sapiens, UniProt Q00613 1-529); conditions: protein: recombinant; tags: N-terminal GST; chain copies: 3; dsDNA, one strand shown
# HSF1, sequence (Q00613 whole entry): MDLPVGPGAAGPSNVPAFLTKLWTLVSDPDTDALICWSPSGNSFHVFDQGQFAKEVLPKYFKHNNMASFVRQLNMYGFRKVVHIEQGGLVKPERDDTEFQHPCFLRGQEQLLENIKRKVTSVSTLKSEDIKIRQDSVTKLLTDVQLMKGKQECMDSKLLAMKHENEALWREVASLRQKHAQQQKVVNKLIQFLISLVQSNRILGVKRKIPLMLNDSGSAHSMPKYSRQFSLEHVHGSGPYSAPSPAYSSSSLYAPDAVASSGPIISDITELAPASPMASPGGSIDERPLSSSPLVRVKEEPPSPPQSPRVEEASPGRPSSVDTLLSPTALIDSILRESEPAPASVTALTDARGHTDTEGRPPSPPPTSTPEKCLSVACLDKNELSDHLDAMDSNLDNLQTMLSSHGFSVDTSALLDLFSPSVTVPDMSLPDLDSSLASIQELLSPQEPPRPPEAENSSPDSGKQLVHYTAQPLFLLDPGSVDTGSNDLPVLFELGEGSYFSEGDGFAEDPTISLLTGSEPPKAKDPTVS
# How it was run: as §1
# [13] = target: T8, SPIC (Homo sapiens, UniProt Q8N5J4 1-248); conditions: protein: recombinant; tags: N-terminal GST; dsDNA, one strand shown
# T8 sequence: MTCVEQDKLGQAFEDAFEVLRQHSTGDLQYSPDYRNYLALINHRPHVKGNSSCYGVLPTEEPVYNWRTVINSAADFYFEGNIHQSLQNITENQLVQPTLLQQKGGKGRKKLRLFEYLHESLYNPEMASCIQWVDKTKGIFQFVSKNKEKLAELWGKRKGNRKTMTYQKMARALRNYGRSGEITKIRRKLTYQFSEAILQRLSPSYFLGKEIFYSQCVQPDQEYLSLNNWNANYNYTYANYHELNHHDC
# How it was run: as §1
# [14] = target: ELF4 (Homo sapiens, UniProt Q99607 1-663); conditions: protein: recombinant; tags: N-terminal GST; dsDNA, one strand shown
# ELF4, sequence (Q99607 whole entry): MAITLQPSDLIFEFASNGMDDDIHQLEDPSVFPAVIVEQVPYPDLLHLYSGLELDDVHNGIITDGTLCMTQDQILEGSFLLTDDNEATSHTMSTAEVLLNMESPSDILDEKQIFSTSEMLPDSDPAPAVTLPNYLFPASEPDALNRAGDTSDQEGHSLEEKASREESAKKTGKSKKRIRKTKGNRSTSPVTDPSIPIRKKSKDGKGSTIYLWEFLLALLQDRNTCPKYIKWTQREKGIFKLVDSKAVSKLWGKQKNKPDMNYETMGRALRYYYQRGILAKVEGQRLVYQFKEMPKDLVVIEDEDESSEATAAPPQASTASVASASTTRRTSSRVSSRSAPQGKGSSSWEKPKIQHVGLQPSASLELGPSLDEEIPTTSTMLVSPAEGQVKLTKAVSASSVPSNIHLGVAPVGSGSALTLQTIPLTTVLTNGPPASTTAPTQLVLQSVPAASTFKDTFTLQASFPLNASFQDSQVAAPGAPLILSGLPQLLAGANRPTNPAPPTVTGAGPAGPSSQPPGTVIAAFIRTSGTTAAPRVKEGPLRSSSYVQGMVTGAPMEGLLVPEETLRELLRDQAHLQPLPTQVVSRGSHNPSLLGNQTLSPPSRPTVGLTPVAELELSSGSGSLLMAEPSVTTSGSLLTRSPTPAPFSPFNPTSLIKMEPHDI
# How it was run: as §1
# [15] = target: T9, ELK4 (Homo sapiens, UniProt P28324-2 1-405); conditions: protein: recombinant; tags: N-terminal GST; dsDNA, one strand shown
# T9 sequence: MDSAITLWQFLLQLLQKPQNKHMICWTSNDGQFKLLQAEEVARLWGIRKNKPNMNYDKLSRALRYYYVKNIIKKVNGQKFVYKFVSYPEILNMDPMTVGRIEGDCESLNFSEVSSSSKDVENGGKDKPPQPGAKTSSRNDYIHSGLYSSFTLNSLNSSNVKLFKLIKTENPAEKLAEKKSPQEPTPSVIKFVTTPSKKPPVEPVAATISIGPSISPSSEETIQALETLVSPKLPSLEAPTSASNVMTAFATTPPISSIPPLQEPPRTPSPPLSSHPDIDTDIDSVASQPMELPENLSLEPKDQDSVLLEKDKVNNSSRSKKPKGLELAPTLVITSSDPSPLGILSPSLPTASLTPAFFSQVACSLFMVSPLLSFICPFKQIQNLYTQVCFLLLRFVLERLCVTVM
# How it was run: as §1
# [16] = target: T10, ETV2 (Homo sapiens, UniProt O00321 1-342); conditions: protein: recombinant; tags: N-terminal GST; dsDNA, one strand shown
# T10 sequence: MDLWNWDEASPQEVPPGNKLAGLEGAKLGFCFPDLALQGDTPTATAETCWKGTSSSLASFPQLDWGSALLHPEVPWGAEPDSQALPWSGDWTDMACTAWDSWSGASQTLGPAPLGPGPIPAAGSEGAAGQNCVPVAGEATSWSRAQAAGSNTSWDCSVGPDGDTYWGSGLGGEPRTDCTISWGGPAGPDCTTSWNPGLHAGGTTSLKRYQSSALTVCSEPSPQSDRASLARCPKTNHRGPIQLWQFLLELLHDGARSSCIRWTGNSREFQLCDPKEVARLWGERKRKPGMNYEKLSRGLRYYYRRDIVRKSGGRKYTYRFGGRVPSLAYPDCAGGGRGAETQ
# How it was run: as §1
# [17] = target: T11, ELF3 (Homo sapiens, UniProt P78545 1-371); conditions: protein: recombinant; tags: N-terminal GST; dsDNA, one strand shown
# T11 sequence: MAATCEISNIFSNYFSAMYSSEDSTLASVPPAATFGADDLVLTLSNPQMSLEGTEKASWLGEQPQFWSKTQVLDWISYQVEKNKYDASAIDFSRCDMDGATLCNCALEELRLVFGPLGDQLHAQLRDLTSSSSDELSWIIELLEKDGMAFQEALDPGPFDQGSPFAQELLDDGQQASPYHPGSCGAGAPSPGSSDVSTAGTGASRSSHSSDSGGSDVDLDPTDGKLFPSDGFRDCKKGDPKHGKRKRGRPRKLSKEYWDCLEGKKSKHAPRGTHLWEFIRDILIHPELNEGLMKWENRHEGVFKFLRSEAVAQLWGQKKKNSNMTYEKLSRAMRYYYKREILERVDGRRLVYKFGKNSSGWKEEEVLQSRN
# How it was run: as §1
# [18] = target: CRX (Homo sapiens, UniProt O43186 1-299); conditions: protein: recombinant; tags: N-terminal GST; dsDNA, one strand shown
# CRX, sequence (O43186 whole entry): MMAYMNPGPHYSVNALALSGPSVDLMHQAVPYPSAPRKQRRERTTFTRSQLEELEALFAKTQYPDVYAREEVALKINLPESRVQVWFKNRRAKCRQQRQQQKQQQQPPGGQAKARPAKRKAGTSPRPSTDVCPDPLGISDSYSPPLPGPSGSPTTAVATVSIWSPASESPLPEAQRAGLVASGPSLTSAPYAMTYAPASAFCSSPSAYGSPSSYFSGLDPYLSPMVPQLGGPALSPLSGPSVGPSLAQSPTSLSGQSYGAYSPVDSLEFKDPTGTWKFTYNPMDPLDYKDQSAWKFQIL
# How it was run: as §1
# [19] = target: ETV1 (Homo sapiens, UniProt P50549 1-477); conditions: protein: recombinant; tags: N-terminal GST; dsDNA, one strand shown
# ETV1, sequence (P50549 whole entry): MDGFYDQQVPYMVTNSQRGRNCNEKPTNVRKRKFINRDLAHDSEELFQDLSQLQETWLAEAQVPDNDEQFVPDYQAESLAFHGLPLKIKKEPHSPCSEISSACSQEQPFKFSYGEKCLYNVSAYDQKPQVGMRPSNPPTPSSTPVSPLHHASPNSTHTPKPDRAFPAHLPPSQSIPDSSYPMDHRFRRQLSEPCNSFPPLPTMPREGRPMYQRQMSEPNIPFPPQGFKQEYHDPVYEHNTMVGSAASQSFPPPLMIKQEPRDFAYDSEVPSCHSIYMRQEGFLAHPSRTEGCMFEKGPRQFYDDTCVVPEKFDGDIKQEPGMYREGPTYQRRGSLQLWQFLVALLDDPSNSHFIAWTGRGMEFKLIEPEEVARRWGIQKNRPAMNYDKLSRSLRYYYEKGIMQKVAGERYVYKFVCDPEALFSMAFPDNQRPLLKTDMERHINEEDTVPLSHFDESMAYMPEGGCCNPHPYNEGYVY
# How it was run: as §1
sequence,measurement,setting,value
AGGTCT,binding signal,[1],"1.31 fold enrichment (6-mer frequency, TF over GST control)"
same,binding signal,[2],"1.17 fold enrichment (6-mer frequency, TF over GST control)"
same,binding signal,[3],"1.16 fold enrichment (6-mer frequency, TF over GST control)"
same,binding signal,[4],"1.15 fold enrichment (6-mer frequency, TF over GST control)"
same,binding signal,[5],"1.22 fold enrichment (6-mer frequency, TF over GST control)"
same,binding signal,[6],"1.19 fold enrichment (6-mer frequency, TF over GST control)"
same,binding signal,[7],"1.11 fold enrichment (6-mer frequency, TF over GST control)"
same,binding signal,[8],"1.22 fold enrichment (6-mer frequency, TF over GST control)"
same,binding signal,[9],"1.3 fold enrichment (6-mer frequency, TF over GST control)"
same,binding signal,[10],"1.11 fold enrichment (6-mer frequency, TF over GST control)"
same,binding signal,[11],"1.2 fold enrichment (6-mer frequency, TF over GST control)"
same,binding signal,[12],"1.09 fold enrichment (6-mer frequency, TF over GST control)"
same,binding signal,[13],"1.13 fold enrichment (6-mer frequency, TF over GST control)"
same,binding signal,[14],"1.2 fold enrichment (6-mer frequency, TF over GST control)"
same,binding signal,[15],"1.23 fold enrichment (6-mer frequency, TF over GST control)"
same,binding signal,[16],"1.23 fold enrichment (6-mer frequency, TF over GST control)"
same,binding signal,[17],"1.08 fold enrichment (6-mer frequency, TF over GST control)"
same,binding signal,[18],"1.21 fold enrichment (6-mer frequency, TF over GST control)"
same,binding signal,[19],"1.16 fold enrichment (6-mer frequency, TF over GST control)"
